# Measurements taken from ChEMBL document CHEMBL1961873, “Compounds: GSK PKIS; Assays: Nanosyn kinase panel” (2012).
# “And” between values parts separate entries of the source, which are not always exact repeats. Equal entries are not always repeated.
# Assays:
# [1] = target: Sphingosine kinase 1 (Homo sapiens) (UniProt Q9NYA1); conditions: at 1 µM;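 note: mean SPHK1 inhibition value reported from the GSK PKIS kinase panel screen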
# [2] = target: T1, Sphingosine kinase 2 (Homo sapiens) (UniProt Q9NRA0); conditions: at 0.1 µM
# T1 sequence (whole entry): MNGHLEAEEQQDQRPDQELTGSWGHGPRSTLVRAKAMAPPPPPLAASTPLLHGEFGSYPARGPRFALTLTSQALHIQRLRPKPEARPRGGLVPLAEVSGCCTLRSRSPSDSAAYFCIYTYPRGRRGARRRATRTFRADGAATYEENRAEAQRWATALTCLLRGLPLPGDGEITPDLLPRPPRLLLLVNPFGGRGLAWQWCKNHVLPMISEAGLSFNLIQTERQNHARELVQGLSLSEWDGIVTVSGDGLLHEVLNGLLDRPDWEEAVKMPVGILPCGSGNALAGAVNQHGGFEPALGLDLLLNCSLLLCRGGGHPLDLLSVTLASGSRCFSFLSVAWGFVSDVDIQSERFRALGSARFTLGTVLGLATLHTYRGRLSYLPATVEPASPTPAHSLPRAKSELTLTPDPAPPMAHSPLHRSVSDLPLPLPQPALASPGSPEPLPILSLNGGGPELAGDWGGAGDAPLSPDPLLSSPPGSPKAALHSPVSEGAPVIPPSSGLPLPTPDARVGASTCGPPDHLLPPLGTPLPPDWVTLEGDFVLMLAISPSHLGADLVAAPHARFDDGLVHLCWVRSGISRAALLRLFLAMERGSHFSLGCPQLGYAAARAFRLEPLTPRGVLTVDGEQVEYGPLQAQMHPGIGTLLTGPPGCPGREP
# [3] = target: T1, Sphingosine kinase 2 (Homo sapiens); conditions: at 1 µM
# [4] = target: Casein kinase II subunit alpha (Homo sapiens) (UniProt P68400); conditions: at 0.1 µM
# Casein kinase II subunit alpha (Homo sapiens), sequence (P68400 whole entry, looked up): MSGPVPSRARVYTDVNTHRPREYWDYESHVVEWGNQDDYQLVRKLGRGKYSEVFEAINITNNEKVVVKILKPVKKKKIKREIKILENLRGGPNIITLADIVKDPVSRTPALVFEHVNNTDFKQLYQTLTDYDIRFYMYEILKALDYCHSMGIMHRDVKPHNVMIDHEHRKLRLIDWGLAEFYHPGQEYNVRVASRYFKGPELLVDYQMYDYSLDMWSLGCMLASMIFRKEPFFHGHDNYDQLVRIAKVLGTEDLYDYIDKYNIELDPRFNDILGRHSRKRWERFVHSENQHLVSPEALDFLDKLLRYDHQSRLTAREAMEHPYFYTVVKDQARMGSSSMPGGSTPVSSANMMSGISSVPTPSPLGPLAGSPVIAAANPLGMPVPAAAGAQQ
# [5] = target: Casein kinase II subunit alpha (Homo sapiens) (UniProt P68400); conditions: at 1 µM
# [6] = target: T2, Inhibitor of nuclear factor kappa-B kinase subunit alpha (Homo sapiens) (UniProt O15111); conditions: at 0.1 µM
# T2 sequence (whole entry): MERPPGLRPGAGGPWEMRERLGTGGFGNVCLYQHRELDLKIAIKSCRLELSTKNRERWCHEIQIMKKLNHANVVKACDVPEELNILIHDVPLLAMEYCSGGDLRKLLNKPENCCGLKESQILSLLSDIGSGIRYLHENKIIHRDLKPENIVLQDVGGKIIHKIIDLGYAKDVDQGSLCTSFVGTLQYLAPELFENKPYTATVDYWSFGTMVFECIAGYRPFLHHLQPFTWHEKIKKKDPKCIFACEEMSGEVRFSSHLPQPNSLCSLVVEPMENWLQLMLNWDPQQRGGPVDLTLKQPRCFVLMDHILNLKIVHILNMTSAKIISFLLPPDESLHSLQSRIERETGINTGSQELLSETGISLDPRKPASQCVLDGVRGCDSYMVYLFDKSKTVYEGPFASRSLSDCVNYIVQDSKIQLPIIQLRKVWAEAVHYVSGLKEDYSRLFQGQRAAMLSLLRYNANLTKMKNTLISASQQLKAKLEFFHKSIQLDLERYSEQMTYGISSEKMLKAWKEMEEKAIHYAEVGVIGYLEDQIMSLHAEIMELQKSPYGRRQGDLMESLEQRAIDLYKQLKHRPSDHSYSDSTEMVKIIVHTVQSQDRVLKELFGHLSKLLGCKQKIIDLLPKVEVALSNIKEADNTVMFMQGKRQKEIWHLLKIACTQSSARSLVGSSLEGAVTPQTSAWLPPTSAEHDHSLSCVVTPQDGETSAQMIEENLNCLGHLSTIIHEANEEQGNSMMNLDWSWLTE
# [7] = target: T2, Inhibitor of nuclear factor kappa-B kinase subunit alpha (Homo sapiens); conditions: at 1 µM
# [8] = target: T3, Inhibitor of nuclear factor kappa-B kinase subunit beta (Homo sapiens) (UniProt O14920); conditions: at 0.1 µM
# T3 sequence (whole entry): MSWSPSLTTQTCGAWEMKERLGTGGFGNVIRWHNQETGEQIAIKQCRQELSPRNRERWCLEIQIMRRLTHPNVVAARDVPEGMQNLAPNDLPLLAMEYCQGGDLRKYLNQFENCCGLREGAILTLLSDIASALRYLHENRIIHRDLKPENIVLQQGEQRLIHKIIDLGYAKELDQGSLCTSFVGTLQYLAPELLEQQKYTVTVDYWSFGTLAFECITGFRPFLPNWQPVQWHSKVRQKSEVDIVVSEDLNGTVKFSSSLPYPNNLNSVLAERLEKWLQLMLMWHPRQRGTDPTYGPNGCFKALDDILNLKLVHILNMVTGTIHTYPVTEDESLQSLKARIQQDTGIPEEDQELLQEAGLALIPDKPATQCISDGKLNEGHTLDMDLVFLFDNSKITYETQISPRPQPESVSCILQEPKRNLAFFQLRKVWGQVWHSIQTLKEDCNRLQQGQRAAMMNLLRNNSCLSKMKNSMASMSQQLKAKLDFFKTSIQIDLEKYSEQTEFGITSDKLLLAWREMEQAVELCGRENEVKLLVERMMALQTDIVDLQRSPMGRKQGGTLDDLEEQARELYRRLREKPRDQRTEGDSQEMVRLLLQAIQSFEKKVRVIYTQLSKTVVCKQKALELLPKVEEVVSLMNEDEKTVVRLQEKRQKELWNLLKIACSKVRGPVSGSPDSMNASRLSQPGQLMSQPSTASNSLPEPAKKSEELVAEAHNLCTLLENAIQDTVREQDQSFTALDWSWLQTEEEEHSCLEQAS
# [9] = target: T3, Inhibitor of nuclear factor kappa-B kinase subunit beta (Homo sapiens); conditions: at 1 µM
# [10] = target: T4, Inhibitor of nuclear factor kappa-B kinase subunit epsilon (Homo sapiens) (UniProt Q14164); conditions: at 0.1 µM;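 note: mean inhibition of IKKε reported, from the GSK PKIS dataset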
# T4 sequence (whole entry): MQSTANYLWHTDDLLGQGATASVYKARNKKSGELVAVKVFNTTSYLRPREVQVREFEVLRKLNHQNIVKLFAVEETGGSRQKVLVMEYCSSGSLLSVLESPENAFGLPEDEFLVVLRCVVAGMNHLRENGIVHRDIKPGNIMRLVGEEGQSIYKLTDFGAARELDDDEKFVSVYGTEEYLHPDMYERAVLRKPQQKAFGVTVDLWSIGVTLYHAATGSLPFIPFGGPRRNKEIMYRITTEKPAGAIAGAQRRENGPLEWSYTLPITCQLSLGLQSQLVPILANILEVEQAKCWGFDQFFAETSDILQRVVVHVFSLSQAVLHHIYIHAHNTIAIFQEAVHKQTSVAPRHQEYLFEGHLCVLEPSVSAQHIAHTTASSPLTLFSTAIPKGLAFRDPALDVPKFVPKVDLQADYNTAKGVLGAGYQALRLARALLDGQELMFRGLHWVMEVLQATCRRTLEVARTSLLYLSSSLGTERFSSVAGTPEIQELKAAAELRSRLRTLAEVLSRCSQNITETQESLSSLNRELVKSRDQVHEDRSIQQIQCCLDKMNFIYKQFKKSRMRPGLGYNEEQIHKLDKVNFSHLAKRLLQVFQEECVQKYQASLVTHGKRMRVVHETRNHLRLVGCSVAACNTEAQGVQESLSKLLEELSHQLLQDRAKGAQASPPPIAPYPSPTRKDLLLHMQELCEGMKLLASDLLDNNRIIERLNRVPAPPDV
# Sphingosine kinase 1 (Homo sapiens), sequence (Q9NYA1 whole entry): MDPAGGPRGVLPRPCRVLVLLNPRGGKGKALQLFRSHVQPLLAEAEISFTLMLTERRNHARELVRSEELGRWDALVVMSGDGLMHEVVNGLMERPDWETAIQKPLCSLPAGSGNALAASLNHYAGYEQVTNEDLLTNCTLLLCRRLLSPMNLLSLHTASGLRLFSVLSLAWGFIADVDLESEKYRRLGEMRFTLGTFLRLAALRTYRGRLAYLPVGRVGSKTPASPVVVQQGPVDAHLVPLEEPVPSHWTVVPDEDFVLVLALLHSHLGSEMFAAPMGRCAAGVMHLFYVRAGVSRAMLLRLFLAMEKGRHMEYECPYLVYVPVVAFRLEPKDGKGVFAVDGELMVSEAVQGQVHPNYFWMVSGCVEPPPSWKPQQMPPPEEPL
smiles,measurement,setting,value
Nc1nonc1-c1nc2cnccc2n1C1CC1,inhibition,[1],-2.58% and -3.16%
same,inhibition,[2],0.27% and 0.67%
same,inhibition,[3],0.49% and 1.53%
same,inhibition,[4],1.54% and 1.55%
same,inhibition,[5],1.9% and 1.11%
same,inhibition,[6],6.14% and 3.82%
same,inhibition,[7],1.6% and 3.39%
same,inhibition,[8],4.31% and 2.15%
same,inhibition,[9],1.3% and 3.29%
same,inhibition,[10],3.18% and 3.84%
